Our source for the activity, negative = inhibition and Potency values is PubChem BioAssay AID1030 (National Center for Advancing Translational Sciences (NCATS), 2008).

The whole screen tested about 220,000 compounds, of which about 16,000 (7.3%) were called active. Entries that show only a call come without a potency. Another 25% or so got no clear call; they are omitted. Calls come from the whole dose curve; as a rule, active = well fitted inhibition curve with a large enough effect (not every such curve was filed as active); inconclusive = small, poorly fitted or top-dose-only effect, or another doubt; inactive = no such curve, though single readings can be large or run the other way. Only a selection was taken, and actives are over-represented in it overall.
Potency is the fitted concentration of half-maximal effect.

In this test the target is Aldehyde dehydrogenase 1A1 (Homo sapiens) (UniProt P00352). The test is described as follows: qHTS Assay for Inhibitors of Aldehyde Dehydrogenase 1 (ALDH1A1). To be noted: Purified ALDH1A1, NADH fluorescence, propionaldehyde substrate; series mostly up to 75.3 µM.
Aldehyde dehydrogenase 1A1 (Homo sapiens), sequence (P00352 whole entry, looked up): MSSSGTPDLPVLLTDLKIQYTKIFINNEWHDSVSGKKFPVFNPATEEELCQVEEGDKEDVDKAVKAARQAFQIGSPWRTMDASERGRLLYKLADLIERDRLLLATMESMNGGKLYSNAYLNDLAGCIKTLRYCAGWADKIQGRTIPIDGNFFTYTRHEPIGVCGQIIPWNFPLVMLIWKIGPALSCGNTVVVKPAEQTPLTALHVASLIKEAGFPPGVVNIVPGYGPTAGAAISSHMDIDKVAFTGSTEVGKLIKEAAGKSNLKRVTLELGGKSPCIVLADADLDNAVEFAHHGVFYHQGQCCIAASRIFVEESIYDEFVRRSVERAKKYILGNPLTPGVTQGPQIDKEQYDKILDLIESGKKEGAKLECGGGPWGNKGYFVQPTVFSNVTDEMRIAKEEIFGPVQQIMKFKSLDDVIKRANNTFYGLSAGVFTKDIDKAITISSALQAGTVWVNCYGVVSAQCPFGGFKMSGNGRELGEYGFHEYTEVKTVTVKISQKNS
With `C[C@H]1Cc2c(-c3ccccc3)nc3c(c2CO1)CN(C(=O)C1CC1)CC3`, the activity, negative = inhibition is 8.3% [at 13.5 µM] (inactive).

In the case of `COc1ccc2occ(C(=O)c3ccc(N=C(C)N(C)C)cc3)c2c1`, the Potency result is “inactive”.

For `CC(=O)OC(COc1ccc(F)cc1)Cn1cnc2ccccc21` (configuration not stated), the Potency result was “inactive”.

Take `COC(=O)c1sccc1NC(=O)CCC1CCCC1`: the Potency result was “inactive”.

As to `CCOC(=O)N1CCN(CCC(=O)Nc2cc(OC)ccc2OC)CC1`, the Potency result is “inactive”.

Consider `S=C(NNC(=S)NC1CC2CCC1C2)NC1CC2C=CC1C2` (configuration not stated), for which the Potency was 20 µM (active).

Consider `COc1ccc(C2=NN(c3ccccc3)C(c3cccs3)C2)cc1` (configuration not stated), for which the Potency result is “inactive”.

Consider `O=C(NCc1ccccn1)c1cc(Br)ccc1Cl`, for which the Potency entry is “inactive”.

Take `CC(C)C(=O)NC(=S)Nc1ccccc1F`: the Potency entry was “inactive”.

As for `CC(CO)NCC12CC3CC(CC(C3)C1)C2` (configuration not stated), the Potency result was “inactive”.

`Cc1ccc(Cl)cc1NC(=O)c1ccccn1`: the Potency entry is “inactive”.

On to `CCCCCOC(=O)C1=C(C)Nc2nnnn2C1c1ccc(OC)c(OC)c1OC` (configuration not stated), for which the Potency entry was “inactive”.

Turning to `COc1cc(Cl)c(S(=O)(=O)n2cnc(C)c2)cc1Cl`, the Potency result was “inactive”.

As for `COc1ccc(C(=O)Nc2ccc(CN3CCOCC3)cc2)cc1`, the Potency result was “inactive”.

`C=CCn1c(=S)sc2c(=O)[nH]c(C)nc21`: the Potency entry was “inactive”.

With `O=C(Nc1ccccc1-c1ccccc1)c1cccs1`, the Potency result is “inactive”.

On to `CCn1cc(-c2cc(C(=O)O)on2)c(C)n1`, for which the Potency result is “inactive”.

Consider `CC(Sc1nc2cc(Cl)ccc2s1)C(=O)Nc1ccc2c(c1)OCO2` (configuration not stated), for which the Potency entry was “inactive”.

Regarding `C/C(CC1CC(C)(C)OC1=O)=N/Nc1nc(-c2ccccc2)cs1` (configuration not stated), the Potency is 7.94 µM (active).

Consider `COC(=O)CN1C(=O)N/C(=C/c2ccc(OC)c(C)c2OC)C1=O`, for which the Potency is 6.31 µM (active).

With `COc1ccc(/C=N/NC(=O)c2cccc(C(F)(F)F)c2)cc1`, the Potency result is “inactive”.

For `CN(C)/C=C(/C(=O)c1ccccc1Cl)S(C)(=O)=O`, the Potency entry is “inactive”.

Take `CSc1nnc2c(n1)OC(c1ccsc1)N(C(C)=O)c1ccccc1-2` (configuration not stated): the Potency result was “inactive”.

In the case of `CCC(=O)Nc1cccc(NC(=O)CSc2nnc(-c3ccc(NS(C)(=O)=O)cc3)n2C)c1`, the Potency entry was “inactive”.

For the compound `Cc1onc(-c2ccccc2)c1C(=O)N=C(N)c1ccc(Cl)cc1`, the Potency result is “inactive”.

Regarding `COc1ccc(/C=C(\NC(=O)c2ccc(OCC(C)C)cc2)C(=O)OCc2ccco2)cc1`, the Potency result is “inactive”.

`Cc1cccc(C(=O)Nc2ccccc2N2CCN(c3ccc(F)cc3)CC2)c1`: the Potency entry was “inactive”.

As for `CCN(CC)N=Nc1cccc(NC(C)=O)c1`, the Potency entry is “inactive”.

On to `C=CCn1c(Oc2ccc(C(=O)OC)cc2)nc2c1c(=O)n(C)c(=O)n2C`, for which the Potency result is “inactive”.

With `Cc1ccc(C)c(-n2ccnc2SCC(N)=O)c1`, the Potency result was “inactive”.

`Cc1cc(C)cc(N)c1`: the Potency is 25.1 µM (active).

Consider `C=CCn1c(CCc2ccc(OC(C)C)cc2)n[nH]c1=S`, for which the Potency entry was “inactive”.

`O=C(c1ccccc1)c1ccc2nc(N3CCCCC3)c3nncn3c2c1`: the Potency is 12.6 µM (active).

Turning to `Cc1cc(C(=O)OCC(=O)c2c(N)n(C)c(=O)n(C)c2=O)c(C)o1`, the Potency result is “inactive”.

Turning to `CC(Sc1nnnn1C)C(=O)NC(=O)NC1CCCCC1` (configuration not stated), the Potency result is “inactive”.

Regarding `Nc1c(Cl)cc(S(N)(=O)=O)cc1S(N)(=O)=O`, the Potency result was “inactive”.

Consider `CC(=O)c1c(C)[nH]c(C(=O)NCCCN2CCCC2)c1C`, for which the Potency result is “inactive”.

For `Oc1ccc(N2CCN(C(=S)NCc3ccccc3)CC2)cc1`, the Potency was 20 µM (active).

Regarding `Cc1ccc(C)c(NC(CC(=O)c2ccccc2)C(=O)OCC(=O)c2cccs2)c1` (configuration not stated), the Potency is 7.08 µM (active).

For the compound `O=C(COc1cccc2ccccc12)Nc1cc(S(=O)(=O)N2CCOCC2)ccc1N1CCOCC1`, the Potency result is “inactive”.

On to `Cc1cccn2c(CN(C)C3CCCc4ccccc43)c(C(=O)N3CCOCC3)nc12` (configuration not stated), for which the Potency entry was “inactive”.

For the compound `O=C(CCc1ccccc1)NCCc1cccs1`, the Potency result was “inactive”.

As for `N/C(=N\OC(=O)COc1ccc([N+](=O)[O-])cc1)c1ccc(Br)cc1`, the Potency entry was “inactive”.

Consider `COC(=O)c1ccc(-c2noc(CN(Cc3ccccn3)CC3CCCO3)n2)cc1` (configuration not stated), for which the Potency result is “inactive”.

With `CSc1nnc(-c2ccc(C(F)(F)F)cn2)o1`, the Potency result is “inactive”.

`O=C(O)Cc1ccc(NCc2ccccc2Cl)cc1`: the Potency entry was “inactive”.

In the case of `O=C(Nc1ccccc1N1CCN(c2ccccc2)CC1)c1cccc(F)c1`, the Potency result was “inactive”.

In the case of `Cc1ccc2[nH]c(C)c(CCNC(=O)NC3CCCCC3)c2c1`, the Potency entry was “inactive”.

As to `O=C(N/N=C/c1cc([N+](=O)[O-])ccc1O)/C(=C\c1cccs1)NC(=O)c1ccccc1`, the Potency entry was “inactive”.

For the compound `CN1CCN(C(=O)CCc2nc(-c3ccc(Cl)cc3)no2)CC1`, the Potency result is “inactive”.

`CCc1ccccc1NC(=O)Cc1cn(C)c2ccccc12`: the Potency result was “inactive”.

`CN(C)c1cc[n+](Cc2ccccc2)cc1`: the Potency entry is “inactive”.

Turning to `O=C(Cc1ccccc1)NNC(=O)C1CCN(c2ncccn2)CC1`, the Potency result was “inactive”.

On to `Cc1[nH]c2ccccc2c1C(=O)COC(=O)C(C)C`, for which the Potency entry was “inactive”.

In the case of `CC(=O)NCC(=O)N(Cc1ccco1)C1(C(=O)NC2CCCC2)CCCCC1`, the Potency result was “inactive”.

Regarding `S=c1[nH]nc(NCCc2ccccc2)s1`, the Potency was 12.6 µM (active).

As to `COC(=O)C1=C(C(=O)c2ccc(C)cc2)C(c2ccccc2)n2nnnc2N1` (configuration not stated), the Potency was 7.08 µM (active).

`C=CC1(C)CC(=O)C2(O)C(C)(O1)C(OC(C)=O)C(O)C1C(C)(C)CCC(O)C12C` (configuration not stated): the Potency entry is “inactive”.

Turning to `c1ccc2c(CSCc3nc4ccccc4[nH]3)cccc2c1`, the Potency entry was “inactive”.

With `O=[N+]([O-])c1ccccc1NCc1ccccc1Cl`, the Potency result was “inactive”.

As to `CCn1c2ccccc2c2cc(NC(=S)N3CCOCC3)ccc21`, the Potency result is “inactive”.

Regarding `CCOC(=O)c1c(C)[nH]c2c1-c1ccccc1C(=O)C2=O`, the Potency result was “inactive”.

As for `COc1cc(C(F)(F)F)c(C(=O)N(C)c2ccc(Cl)cc2)cn1`, the Potency entry is “inactive”.

Turning to `C=C(C)COc1ccc(-c2nc(N)ncc2-c2ccccc2OC)c(O)c1`, the Potency result was “inactive”.

Consider `CCOC(=O)/C(C#N)=C/c1cn(CCC(=O)O)nc1-c1ccc(Br)cc1`, for which the Potency result is “inactive”.

As for `Cc1ccc(-c2cc(C(=O)NN)n[nH]2)o1`, the Potency entry is “inactive”.

Consider `CCNC(=S)NNC(=O)c1ccc2ncccc2c1`, for which the Potency entry is “inactive”.

For `O=C(NCCc1ccccn1)c1cccnc1Oc1ccc(Cl)cc1`, the Potency entry is “inactive”.

As for `CCc1ccc(Nc2nnc(SCC(=O)c3ccc4c(c3)NC(=O)CO4)s2)cc1`, the Potency was 3.55 µM (active).

Regarding `COc1cccc(N(CC(=O)N2CCc3ccccc3C2)S(C)(=O)=O)c1`, the Potency result is “inactive”.

With `COc1ccc(C(c2nnnn2Cc2cccs2)N2CCN(c3ccccc3)CC2)cc1OC` (configuration not stated), the Potency is 2 µM (active).

Regarding `CC(=O)c1c(C)[nH]c(C(=O)Nc2cc(S(=O)(=O)N(C)C)ccc2C)c1C`, the Potency result is “inactive”.

Regarding `Cc1c(S(=O)(=O)O)ccc(N=Nc2c(O)c(C(=O)O)cc3ccccc23)c1Cl`, the Potency is 3.55 µM (active).

On to `Cc1[nH][nH]c(=O)c1N=Nc1ccccc1`, for which the Potency entry was “inactive”.

Regarding `COc1ccc(C(=O)NC(=S)NNC(=O)c2c(-c3ccccc3)noc2C)cc1`, the Potency result was “inactive”.

Regarding `CCOC(=O)N1CCN(C(c2cccnc2)c2ccc3cccnc3c2O)CC1` (configuration not stated), the Potency was 1.58 µM (active).

Take `CCOc1ccc(S(=O)(=O)Nc2ccncc2)c(C)c1C`: the Potency result is “inactive”.

Regarding `COc1ccc(S(=O)(=O)N2CCOCC2)cc1NC(=O)CSc1ncnc2ccccc12`, the Potency entry was “inactive”.

For `C=CS(=O)c1sc(Cl)c(N2CCOCC2)c1[N+](=O)[O-]` (configuration not stated), the Potency was 2 µM (active).

Regarding `COc1ccc(N(C)S(=O)(=O)c2cccc3nsnc23)cc1`, the Potency entry was “inactive”.

Take `CC(C)(C)C(=O)CSc1nc2ccccc2o1`: the Potency entry is “inactive”.

With `COc1ccc(-c2cc(C(=O)NCCCn3ccnc3)no2)cc1`, the Potency result is “inactive”.

Regarding `O=C(NC(=S)Nc1cccc2c(O)cccc12)c1cccc(Br)c1`, the Potency was 3.16 µM (active).

For `CC(C)(C)C(=O)N(Cc1ccccc1)c1ccccn1`, the Potency result was “inactive”.

On to `CCOc1ccc(CN2CCN(Cc3ccon3)CC2CCO)cc1` (configuration not stated), for which the Potency entry was “inactive”.

For the compound `CC(=O)c1ccc(OCCN2CCOCC2)cc1`, the Potency was 25.1 µM (active).

Turning to `CCc1c(C)nc2c(OC)cccc2c1Cl`, the Potency entry is “inactive”.

On to `Cc1cc(C(F)(F)F)c(C#N)c(SCC(=O)NC2CC2)n1`, for which the Potency entry was “inactive”.

On to `C=CCN1c2ccccc2[C@]23C[C@@H](C(=O)OC)N(S(=O)(=O)c4ccc([N+](=O)[O-])cc4)C2=NC(C(=O)OC)=C(C(=O)OC)[C@H]13`, for which the activity, negative = inhibition was -3.11% [at 13.5 µM] (inactive).

In the case of `O=C(O)c1ccn(COc2ccc(Br)cc2)n1`, the Potency entry was “inactive”.

For the compound `COC(=O)c1sc(=S)n(-c2ccc(Cl)cc2)c1C`, the Potency result is “inactive”.

As for `OCCNCc1cccc(OCc2ccccc2Cl)c1`, the Potency entry is “inactive”.

As to `COc1ccc(CS(=O)/C(Cl)=C(/Cl)C(=O)Nc2ccc(OC)nc2)cc1` (configuration not stated), the Potency was 8.91 µM (active).

As to `CCOc1ccc(Br)cc1S(=O)(=O)Nc1ccc(C(=O)OC(C)C(=O)N(C)c2ccccc2)cc1` (configuration not stated), the Potency result is “inactive”.

With `CCN1CCN(C(c2cccnc2)c2cc(Cl)c3cccnc3c2O)CC1` (configuration not stated), the Potency was 1.78 µM (active).

Consider `COc1ccc(Cl)cc1-n1c(C)cc(C(=O)OCC(=O)N2CC(=O)Nc3ccccc32)c1C`, for which the Potency entry was “inactive”.

Consider `CCOC(=O)N1CCN(C(=O)CSc2ccc(Cl)cc2)CC1`, for which the Potency entry was “inactive”.

For the compound `Cc1ccccc1NC(=O)c1nn(-c2ccc(F)c(F)c2)ccc1=O`, the Potency result is “inactive”.

`CC1=C(C(=O)Nc2ccc(Cl)cc2)C(c2ccco2)NC(=O)N1` (configuration not stated): the Potency entry is “inactive”.

`N/C(=N\OC(=O)Nc1ccc(Cl)c(Cl)c1)c1ncc(C(F)(F)F)cc1Cl`: the Potency is 25.1 µM (active).

Take `CCC1CCCCN1C(=O)CSc1nc(C)cc(C)n1` (configuration not stated): the Potency result is “inactive”.

As for `O=C(Nc1ccc(Cl)cc1)/C(=C1\CCCN1)[N+](=O)[O-]`, the Potency result was “inactive”.

As to `O=C(CN1CCN(C/C=C/c2ccccc2)CC1)Nc1ccc(F)cc1F`, the Potency result is “inactive”.

For the compound `CCCC(=O)C1CCN(Cc2ccccc2)CC1`, the Potency entry is “inactive”.

Consider `CCn1c(-c2cccnc2Cl)nc2cc(C)c(C)cc21`, for which the Potency entry is “inactive”.

Consider `COc1ccc([N+](=O)[O-])cc1C1NN=C(c2cccc3ccccc23)S1` (configuration not stated), for which the Potency is 10 µM (active).

With `CCOC(=O)N1CCN(C(=S)Nc2ccc(C)cc2C)CC1`, the Potency result is “inactive”.
